# Experimental data: the supplement of paper PMC10849652
# The full data set covers some 8,800 targets. This sample favours those with a hit. About 0.5% of all pairs of compound and target were hits. A number with no mark means an inactive call.
# Compound: NCC(=O)Nc1ccc(-n2nc(C(F)(F)F)cc2-c2ccc3c(ccc4ccccc43)c2)cc1
# Assay: log2 fold change, soluble protein after heating vs DMSO (PISA); higher = thermal stabilisation; K562 lysate, 10 uM; active = over 0.2 and 3.5 SD of the protein, either way, in both replicates (recomputed)
# In short: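 Log-two fold change in thermal stability relative to solvent controls is reported from duplicates. For each sample, crude K562 extract from dounce-homogenised pellets in PBS pH 7.4 with 1 mM MgCl2, at 1 mg/mL protein, was treated with 10 μM compound for 30 min. Aliquots heated for 3 min across 48°C-58°C were pooled, brought to 0.5% NP-40 at 4°C and cleared at 21,000xg for 90 min. The supernatant was quantified by TMTpro 16plex LC-MS/MS with channel sums equalised.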
# UniProt P49675, sequence (P49675 whole entry, looked up): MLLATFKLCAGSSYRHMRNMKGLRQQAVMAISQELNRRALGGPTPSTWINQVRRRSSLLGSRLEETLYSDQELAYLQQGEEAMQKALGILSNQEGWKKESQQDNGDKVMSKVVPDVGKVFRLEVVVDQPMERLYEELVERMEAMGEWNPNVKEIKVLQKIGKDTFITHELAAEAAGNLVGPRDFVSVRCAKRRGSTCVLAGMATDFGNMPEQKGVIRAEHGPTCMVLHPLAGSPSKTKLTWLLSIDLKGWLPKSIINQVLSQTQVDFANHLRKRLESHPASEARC
# UniProt Q8TCT8, sequence (Q8TCT8 whole entry, looked up): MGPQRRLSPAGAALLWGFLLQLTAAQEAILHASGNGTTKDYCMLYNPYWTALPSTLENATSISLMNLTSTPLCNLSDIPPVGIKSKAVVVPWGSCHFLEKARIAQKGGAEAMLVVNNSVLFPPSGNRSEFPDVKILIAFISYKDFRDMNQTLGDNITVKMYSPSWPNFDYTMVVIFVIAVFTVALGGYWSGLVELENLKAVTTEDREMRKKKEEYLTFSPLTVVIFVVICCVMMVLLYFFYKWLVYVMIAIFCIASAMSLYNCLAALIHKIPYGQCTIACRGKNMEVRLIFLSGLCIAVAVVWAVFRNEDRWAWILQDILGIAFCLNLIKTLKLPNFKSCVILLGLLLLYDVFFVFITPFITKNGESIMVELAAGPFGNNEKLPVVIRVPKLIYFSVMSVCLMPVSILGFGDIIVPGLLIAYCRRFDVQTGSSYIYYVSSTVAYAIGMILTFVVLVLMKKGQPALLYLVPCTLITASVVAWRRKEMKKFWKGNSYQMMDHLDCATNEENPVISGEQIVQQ
# UniProt Q13188, sequence (Q13188 whole entry, looked up): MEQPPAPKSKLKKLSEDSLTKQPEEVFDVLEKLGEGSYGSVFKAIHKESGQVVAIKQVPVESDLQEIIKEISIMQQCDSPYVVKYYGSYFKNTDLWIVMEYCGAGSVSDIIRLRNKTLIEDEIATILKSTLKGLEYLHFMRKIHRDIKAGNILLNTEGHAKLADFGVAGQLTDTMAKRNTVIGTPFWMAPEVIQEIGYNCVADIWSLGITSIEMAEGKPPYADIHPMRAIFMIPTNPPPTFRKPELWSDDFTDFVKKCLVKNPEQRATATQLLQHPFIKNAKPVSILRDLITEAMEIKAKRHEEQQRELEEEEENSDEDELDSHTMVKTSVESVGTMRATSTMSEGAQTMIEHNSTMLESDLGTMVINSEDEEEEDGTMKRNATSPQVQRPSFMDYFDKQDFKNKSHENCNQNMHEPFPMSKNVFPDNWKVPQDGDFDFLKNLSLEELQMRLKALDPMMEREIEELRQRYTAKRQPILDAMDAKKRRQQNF
# UniProt Q92540, sequence (Q92540 whole entry, looked up): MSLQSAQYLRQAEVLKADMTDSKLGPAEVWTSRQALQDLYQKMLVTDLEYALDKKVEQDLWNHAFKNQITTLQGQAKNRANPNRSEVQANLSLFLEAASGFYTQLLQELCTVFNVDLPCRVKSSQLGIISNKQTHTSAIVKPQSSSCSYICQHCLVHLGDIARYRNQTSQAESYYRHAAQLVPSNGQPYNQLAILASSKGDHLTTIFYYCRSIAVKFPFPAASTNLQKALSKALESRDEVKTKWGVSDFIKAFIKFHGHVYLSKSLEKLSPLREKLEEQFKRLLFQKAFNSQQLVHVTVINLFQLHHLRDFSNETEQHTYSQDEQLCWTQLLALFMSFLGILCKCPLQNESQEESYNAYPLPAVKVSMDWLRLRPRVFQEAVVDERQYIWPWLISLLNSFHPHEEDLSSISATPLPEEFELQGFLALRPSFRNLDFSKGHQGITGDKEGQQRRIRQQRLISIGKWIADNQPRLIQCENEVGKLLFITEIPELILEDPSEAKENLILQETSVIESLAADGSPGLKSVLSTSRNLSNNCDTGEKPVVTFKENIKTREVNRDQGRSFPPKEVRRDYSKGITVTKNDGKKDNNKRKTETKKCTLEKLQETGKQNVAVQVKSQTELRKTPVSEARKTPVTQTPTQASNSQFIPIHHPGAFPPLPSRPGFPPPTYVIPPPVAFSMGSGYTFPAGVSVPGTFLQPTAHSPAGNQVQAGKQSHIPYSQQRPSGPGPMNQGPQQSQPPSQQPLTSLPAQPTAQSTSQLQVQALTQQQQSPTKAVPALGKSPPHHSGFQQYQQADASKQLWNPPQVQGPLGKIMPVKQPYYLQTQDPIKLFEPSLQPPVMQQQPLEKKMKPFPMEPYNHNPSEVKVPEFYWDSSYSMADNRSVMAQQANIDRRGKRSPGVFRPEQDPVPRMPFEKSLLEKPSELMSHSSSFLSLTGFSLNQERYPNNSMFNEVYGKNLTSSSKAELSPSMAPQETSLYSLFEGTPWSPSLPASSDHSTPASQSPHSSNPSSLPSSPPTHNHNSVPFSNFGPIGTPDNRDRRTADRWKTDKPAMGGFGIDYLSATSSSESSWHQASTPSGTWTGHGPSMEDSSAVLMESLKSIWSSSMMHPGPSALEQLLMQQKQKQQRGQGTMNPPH
# UniProt Q01650, sequence (Q01650 whole entry, looked up): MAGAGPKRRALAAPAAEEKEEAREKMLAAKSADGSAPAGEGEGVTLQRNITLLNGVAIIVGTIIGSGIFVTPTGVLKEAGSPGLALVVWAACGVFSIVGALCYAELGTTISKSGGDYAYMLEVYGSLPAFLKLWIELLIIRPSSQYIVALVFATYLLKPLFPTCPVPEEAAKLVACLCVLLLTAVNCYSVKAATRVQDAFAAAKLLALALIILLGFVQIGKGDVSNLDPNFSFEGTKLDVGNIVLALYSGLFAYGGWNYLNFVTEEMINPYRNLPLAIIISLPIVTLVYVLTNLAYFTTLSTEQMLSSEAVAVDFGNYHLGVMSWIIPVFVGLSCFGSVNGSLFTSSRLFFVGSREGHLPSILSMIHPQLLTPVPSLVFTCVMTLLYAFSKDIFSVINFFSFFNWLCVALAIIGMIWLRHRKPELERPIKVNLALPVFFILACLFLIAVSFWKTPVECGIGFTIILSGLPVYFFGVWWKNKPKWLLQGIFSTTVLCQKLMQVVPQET
# UniProt Q9P289, sequence (Q9P289 whole entry, looked up): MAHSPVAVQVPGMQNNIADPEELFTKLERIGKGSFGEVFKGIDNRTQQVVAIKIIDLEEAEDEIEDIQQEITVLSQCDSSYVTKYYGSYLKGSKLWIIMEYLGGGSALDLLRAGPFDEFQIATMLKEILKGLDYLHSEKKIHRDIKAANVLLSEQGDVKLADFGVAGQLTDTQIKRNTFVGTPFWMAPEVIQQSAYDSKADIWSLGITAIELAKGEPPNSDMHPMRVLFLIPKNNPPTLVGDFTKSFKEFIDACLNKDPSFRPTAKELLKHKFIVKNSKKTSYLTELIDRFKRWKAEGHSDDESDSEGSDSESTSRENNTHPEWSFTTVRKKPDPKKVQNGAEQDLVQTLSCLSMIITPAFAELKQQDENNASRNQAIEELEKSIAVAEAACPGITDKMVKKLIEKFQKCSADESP
# UniProt P31947, sequence (P31947 whole entry, looked up): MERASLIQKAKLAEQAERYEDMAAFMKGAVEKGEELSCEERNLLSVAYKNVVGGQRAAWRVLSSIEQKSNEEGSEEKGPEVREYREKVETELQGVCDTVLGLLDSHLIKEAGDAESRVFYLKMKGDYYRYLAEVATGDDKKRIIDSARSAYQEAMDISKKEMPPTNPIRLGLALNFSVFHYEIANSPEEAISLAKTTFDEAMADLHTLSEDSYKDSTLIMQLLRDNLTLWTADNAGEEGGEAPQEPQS
# UniProt O75528, sequence (O75528 whole entry, looked up): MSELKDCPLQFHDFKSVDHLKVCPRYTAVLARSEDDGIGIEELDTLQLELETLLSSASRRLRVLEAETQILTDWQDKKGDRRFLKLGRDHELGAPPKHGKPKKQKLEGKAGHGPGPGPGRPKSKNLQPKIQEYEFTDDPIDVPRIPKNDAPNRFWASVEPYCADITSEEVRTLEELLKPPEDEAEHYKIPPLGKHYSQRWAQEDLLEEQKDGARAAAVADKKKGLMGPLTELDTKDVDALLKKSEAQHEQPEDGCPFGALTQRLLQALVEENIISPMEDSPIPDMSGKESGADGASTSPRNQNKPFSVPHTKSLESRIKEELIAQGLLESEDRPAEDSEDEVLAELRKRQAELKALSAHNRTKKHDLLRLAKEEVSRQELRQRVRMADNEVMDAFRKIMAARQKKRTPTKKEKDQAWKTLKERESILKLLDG
# UniProt P35610, sequence (P35610 whole entry, looked up): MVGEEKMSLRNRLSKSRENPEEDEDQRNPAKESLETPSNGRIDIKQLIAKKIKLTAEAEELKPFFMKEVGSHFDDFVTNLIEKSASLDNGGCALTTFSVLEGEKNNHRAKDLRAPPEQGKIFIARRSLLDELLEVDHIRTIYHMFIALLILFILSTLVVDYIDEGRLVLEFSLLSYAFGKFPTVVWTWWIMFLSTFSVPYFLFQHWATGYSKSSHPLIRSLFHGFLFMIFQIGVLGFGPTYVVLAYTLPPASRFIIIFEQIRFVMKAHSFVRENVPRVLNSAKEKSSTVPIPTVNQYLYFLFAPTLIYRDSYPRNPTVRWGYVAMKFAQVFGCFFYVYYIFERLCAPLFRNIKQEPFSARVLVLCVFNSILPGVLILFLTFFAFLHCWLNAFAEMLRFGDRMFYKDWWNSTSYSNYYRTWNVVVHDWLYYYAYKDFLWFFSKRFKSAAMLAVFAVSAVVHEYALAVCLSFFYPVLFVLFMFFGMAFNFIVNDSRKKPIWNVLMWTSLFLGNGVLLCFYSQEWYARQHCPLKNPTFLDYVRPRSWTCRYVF
# UniProt Q99963, sequence (Q99963 whole entry, looked up): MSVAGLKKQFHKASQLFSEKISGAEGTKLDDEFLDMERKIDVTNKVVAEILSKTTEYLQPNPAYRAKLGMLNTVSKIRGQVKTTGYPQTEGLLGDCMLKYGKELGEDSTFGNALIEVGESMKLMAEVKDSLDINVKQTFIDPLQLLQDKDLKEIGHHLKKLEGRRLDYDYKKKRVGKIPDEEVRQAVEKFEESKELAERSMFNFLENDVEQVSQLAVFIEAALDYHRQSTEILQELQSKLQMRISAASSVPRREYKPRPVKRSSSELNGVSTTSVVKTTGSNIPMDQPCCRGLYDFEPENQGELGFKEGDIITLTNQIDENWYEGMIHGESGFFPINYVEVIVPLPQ
row,Target,log2 fold change
1,TANGO6 (UniProt Q9C0B7),0.007
2,SUZ12 (UniProt Q15022),-0.064
3,STAR (UniProt P49675),0.002
4,SNAP23 (UniProt O00161),-0.017
5,SMG7 (UniProt Q92540),0.158
6,SNRPD2 (UniProt K7EJB5),0.119
7,TARBP1 (UniProt Q13395),-0.151
8,SRGN (UniProt P10124),-0.073
9,SH3BP2 isoform 4 (UniProt P78314),0.08
10,SH3GL3 isoform 3 (UniProt Q99963),0.108
11,SMC6 (UniProt Q96SB8),-0.006
12,SHC1 isoform 6 (UniProt P29353),0.029
13,SNUPN (UniProt O95149),-0.076
14,SYF2 (UniProt O95926),-0.047
15,STARD3 isoform 3 (UniProt Q14849),0.022
16,TADA3 (UniProt O75528),0.018
17,STK26 (UniProt Q9P289),-0.027
18,SMN1 (UniProt Q16637),-0.014
19,SLC7A5 (UniProt Q01650),0.034
20,SFN (UniProt P31947),-0.001

row,Target,log2 fold change
1,SLC40A1 (UniProt Q9NP59),0.005
2,SH3BGRL2 (UniProt Q9UJC5),-0.003
3,SLC30A9 (UniProt Q6PML9),-0.109
4,SOAT1 (UniProt P35610),0.014
5,SND1 (UniProt Q7KZF4),0.001
6,SLC38A1 (UniProt Q9H2H9),-0.015
7,TAF9 (UniProt Q16594),0.002
8,SLC29A2 (UniProt Q14542),-0.045
9,SKA3 (UniProt Q8IX90),-0.007
10,STK3 isoform 2 (UniProt Q13188),0.034
11,SPAG5 (UniProt Q96R06),0.038
12,SPPL2A (UniProt Q8TCT8),0.407
13,SLC27A2 (UniProt O14975),-0.108
14,SSNA1 (UniProt O43805),-0.036
15,SLC12A6 (UniProt Q9UHW9),0.009
16,SFR1 isoform 2 (UniProt Q86XK3),0.092
17,SLC16A1 (UniProt P53985),0.004
18,TAF6L (UniProt Q9Y6J9),-0.022
19,SLC30A6 isoform 2 (UniProt Q6NXT4),0.014
